GC-B act: human GC-B receptor activators, primary screen, HEK293 GC-B cells, cGMP TR-FRET, EC30 CNP; AID 1920062, 2024; Atrial natriuretic peptide receptor 2 (Homo sapiens), P20594; 370,000 compounds, 0.11% hits; 0% at EC30 CNP, 100% saturating CNP; activation, % at 10 µM;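 active means activation at 10 µM reaching about 35% in either raw or pattern-adjusted values, limit read from the data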
bovine MsrA act: bovine MsrA enzyme activators, primary screen, biochemical, absorbance, HTS; Methionine sulfoxide reductase A (Bos taurus); 360,000 compounds, 0.3% hits; activation, % at 10.6 µM; purified bovine MsrA, absorbance read-out; in the data active means activation above about 7.5%
NPR1 activator: GC-A stimulated cGMP production enhancers – HEK293 GC-A cells, cGMP TR-FRET, EC30 ANP, primary screen; activation, % at 10 µM; 0% at EC30 ANP, 100% saturating ANP; 370,000 compounds, 0.14% hits; in the data active means activation above about 40%
MsrA inh: bovine MsrA enzyme inhibitors, primary screen, biochemical, absorbance, HTS. Methionine sulfoxide reductase A (Bos taurus). purified bovine MsrA, absorbance read-out. inhibition, % at 15.5 µM. 360,000 compounds, 0.75% hits; in the data active means inhibition above about 4.5%
m5-HT2A agonist: mouse Htr2a agonists via beta-arrestin recruitment, primary screen, cell-based, luminescence; CHO-K1 mHTR2A beta-arrestin complementation; percent of 30 µM serotonin response; activation, % at 7.6 µM; 360,000 compounds, 0.66% hits;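 active means activation above a run cutoff, the mean activation of all tested compounds plus 3 SD, cut at about 14% in these data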
OPRM1 ag: OPRM1 agonists via beta-arrestin recruitment, confirmation, counter-screen for mouse HTR2A agonist project, cell-based, luminescence, single concentration; shares compounds with m5-HT2A agonist; U2OS OPRM1 beta-arrestin PathHunter; DMSO 0%, DAMGO 9.3 µM 100%; activation, % at 9.3 µM; 2,300 compounds, 5.3% hits; AID 624380, 2012;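 active means mean activation above the mean of DMSO-only wells plus 3 SD, cut at about 0.5% in these data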
m5-HT2A ag conf: mouse HTR2A agonists, beta-arrestin recruitment, confirmation, cell-based, luminescence, CHO-K1 PathHunter, triplicate. shares compounds with m5-HT2A agonist. DMSO 0%, 30 µM serotonin 100%. activation, % at 7.6 µM. 2,300 compounds, 19% hits;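 active means mean activation across triplicates above the hit threshold derived in the original primary screen, cut at about 15% in these data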
A number is an active result; n = inactive; x = no result shown. Shown are actives, neighbours in structure and some others; about 1.8% of the full set was active somewhere.

SMILES	GC-B act	bovine MsrA act	NPR1 activator	MsrA inh	m5-HT2A agonist	OPRM1 ag	m5-HT2A ag conf
COC(=O)[C@]12C[C@H](CC(=O)N3CCOCC3)C(=O)N(Cc3cccc4ccccc34)C1=C[C@H](C(C)(C)C)O[C@@H]2C	n	x	n	x	x	x	x
CN(Cc1ccccc1)S(=O)(=O)c1cccc(C(=O)OCc2ccccc2Cl)c1	n	x	n	x	x	x	x
CCOC(=O)CCC(=O)Nc1ccc(S(=O)(=O)Nc2cc(OC)nc(OC)n2)cc1	n	n	n	n	22	n	n
C/C(=C\C(=O)c1ncc(C(F)(F)F)cc1Cl)N(C)C	n	n	n	n	21	n	n
COc1ccc(C=CC(=O)c2ccc3cc(OC)c(OC)cc3c2)cc1OC	n	n	n	n	17	n	n
N#C/C(=C\N1CCN(Cc2ccc3c(c2)OCO3)CC1)c1nc2ccccc2s1	n	n	n	n	n	x	x
O=C(N/C(=C/c1ccc(Br)cc1)C(=O)N1CCOCC1)c1ccco1	n	n	n	n	n	x	x
Cc1ccc(S(=O)(=O)c2cnc(-c3ccccc3)nc2N2CCN(C)CC2)cc1	n	n	n	n	51	n	17
COCCN1Cc2cc(C(=O)OC)c3c(c2C1=O)c1ccccc1n3S(=O)(=O)c1ccc(C)cc1	n	x	n	n	x	x	x
CCCCCCCCN1C(=O)[C@@H](CC(=O)NCCCN2CCCC2=O)C[C@@]2(C(=O)OC)C1=C[C@H](COCc1ccccc1)O[C@@H]2C	n	x	n	x	x	x	x
CCOC(=O)c1cccc(S(=O)(=O)N(CCO)Cc2cc3cc(OC)ccc3[nH]c2=O)c1	n	n	n	x	n	x	x
COc1ccccc1-c1cc(C(F)(F)F)nc(N2CCN(c3ccccc3)CC2)n1	n	n	n	n	n	x	x
COc1cccc(CCNC(=O)CCc2nc(-c3ccccc3F)no2)c1	n	x	n	x	x	x	x
CCC(=O)Nc1nc2c(s1)COc1ccccc1-2	n	n	n	n	17.6	n	n
Cc1cc(NC(=O)c2cc([N+](=O)[O-])ccc2Cl)no1	n	n	n	n	17.2	n	n
CCOc1ccc(CCNC(=O)CS(=O)Cc2nc(-c3ccc(C)cc3)oc2C)cc1 (stereo not given)	n	n	n	n	n	x	x
CCc1nn(CC(=O)NCCc2ccc(S(N)(=O)=O)cc2)c(=O)c2cc3sccc3n12	x	n	x	x	27	n	n
CCOc1cc(C2C(C(C)=O)=C(C)Nc3ncnn32)ccc1O (stereo not given)	x	n	x	x	15	n	n
COC(=O)C1CN(Cc2ccc(Cl)cc2)CCS(=O)(=O)N1Cc1cn(Cc2ccc(OC)cc2)nn1 (stereo not given)	n	x	n	x	x	x	x
COc1cc(C(=O)NCCCCc2ccccc2)cc(OC)c1OC	n	n	n	n	n	x	x
COc1ccc(OCC(=O)Nc2ccccc2C(=O)N2CCOCC2)cc1	n	n	n	n	n	x	x
CN1CCN(c2nc(-c3ccccc3)ncc2S(=O)(=O)c2ccccc2)CC1	n	n	n	n	38	n	29
Cc1cccc(C)c1-n1nnnc1C(C1CC1)N1CCN(C/C=C/c2ccccc2)CC1 (stereo not given)	n	n	n	n	30	n	57
O=C1NC(Cc2ccccc2)c2nc3cc(F)c(F)cc3c(=O)n2-c2cc3ccccc3cc21 (stereo not given)	n	n	n	n	n	x	x
CN(Cc1ccccc1)CC(O)COc1ccc(CNCCOc2cccnc2)cc1 (stereo not given)	n	n	n	n	17.8	n	37.7
NCCc1nc(-c2ccccc2)cs1	n	n	n	n	35	n	n

Screening results as filed in PubChem.
